L3MBTL1 block: L3MBTL1 (human) inhibition; Q9Y468; AlphaScreen L3MBTL1–H3K9me1 peptide binding; Potency, µM (doses to about 57.1 µM), usual class: inhibitors; actives 0.66% (n = 230,000); also: nearly all actives have a fitted effect of over 60% in size
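Displacement of a biotinylated histone H3(1-15) peptide monomethylated at Lys9 (75 nM) from L3MBTL1 (50 nM) was measured by AlphaScreen after a 30 min room-temperature compound incubation; cefsulodin titration served as intraplate control.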
HP1b chromo inh: HP1-beta chromodomain-methylated histone interaction inhibition; P83916; AlphaScreen HP1-beta / biotin-H3K9me3 peptide binding; Potency, µM (titrated, usually from 114 µM), most hits filed as inhibitors; actives 0.56% (n = 390,000); also: nearly all actives have a fitted effect of over 70% in size
Target sequence (P83916 whole entry, looked up): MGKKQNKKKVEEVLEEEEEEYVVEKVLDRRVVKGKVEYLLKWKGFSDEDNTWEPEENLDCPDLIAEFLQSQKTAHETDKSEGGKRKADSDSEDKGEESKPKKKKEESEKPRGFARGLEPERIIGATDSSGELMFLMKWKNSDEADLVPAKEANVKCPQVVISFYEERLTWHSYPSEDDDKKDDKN
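Compound inhibition of the preformed complex between 50 nM HP1-beta and 50 nM biotinylated H3K9me3 peptide was read by AlphaScreen. Buffer was PBS pH 7.4 with 0.01% Tween-20. Incubations ran 30 min at room temperature, with 10 ug/mL donor/acceptor beads.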
G9a block: inhibitors of human histone lysine methyltransferase G9a. AID 504332. actives 8.8% (n = 350,000). Potency, µM (titrated, usually from 102 µM), most hits filed as inhibitors. G9a H3K9 monomethylation, AlphaScreen, 2 h. Q96KQ7; also: nearly all actives have a fitted effect of over 75% in size
Target sequence (Q96KQ7 913-1193 limits assumed): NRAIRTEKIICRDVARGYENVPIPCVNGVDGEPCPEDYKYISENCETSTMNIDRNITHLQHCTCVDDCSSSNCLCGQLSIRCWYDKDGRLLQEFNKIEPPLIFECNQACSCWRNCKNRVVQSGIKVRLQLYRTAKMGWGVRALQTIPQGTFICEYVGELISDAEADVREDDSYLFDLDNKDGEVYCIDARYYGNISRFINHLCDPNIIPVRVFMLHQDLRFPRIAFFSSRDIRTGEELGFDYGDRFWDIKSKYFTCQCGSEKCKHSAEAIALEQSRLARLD
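Chemiluminescent proximity detection of H3K9 monomethylation, read after 10 min bead incubation in the dark. Reaction: 20 nM G9a, 500 nM biotin-H3K9 peptide, 20 uM SAM cofactor, 2 h, room temperature, following 15 min enzyme-compound preincubation.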
BAZ2B block: inhibitors of human BAZ2B bromodomain. AlphaScreen BAZ2B-H3K14Ac peptide displacement. Potency, µM (highest dose often 114 µM), hits mostly inhibitors. actives 4.4% (n = 360,000). Q9UIF8; also: nearly all actives have a fitted effect of over 60% in size
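AlphaScreen displacement of biotin-H3(5-23)K14Ac peptide (50 nM final) from BAZ2B (50 nM final) in PBS pH 7.4, 0.01% Tween-20; complex preformed 30 min RT, then compounds (top 110 uM) 30 min RT, beads 20 min dark.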
JMJD2A Tudor inh: inhibitors of human JMJD2A Tudor domain; O75164; AlphaScreen JMJD2A-Tudor / H3K4me3 peptide binding; Potency, µM (top dose mostly 114 µM), usual class: inhibitors; actives 4.4% (n = 390,000); also: nearly all actives have a fitted effect of over 50% in size
Each line names hits and unclear results; the compound was inactive in the other large screens; ! = not confirmed by another sample. Sampled rows, rich in hits. Any-hit rate of the full collection: about 11%. Calls follow the shape of the dose curve; as a rule, active = well fitted inhibition curve with a large enough effect; inconclusive = small, poorly fitted or top-dose-only effect; inactive = no such curve, though single readings can be large or run the other way.

COc1cccc(C2C(C#N)=C(N)Oc3cc(C)n(Cc4ccccn4)c(=O)c32)c1OC (stereo not given)	none
COc1ccc(C2Nc3ccccc3C(=O)N2Cc2ccccc2)cc1COc1ccc([N+](=O)[O-])c(C)c1 (stereo not given)	none (no result: L3MBTL1 block, G9a block, BAZ2B block)
CC(=O)Nc1cccc(-c2cc(C)c3cc4c(cc3n2)OCO4)c1	G9a block 50µM (no result: L3MBTL1 block)
CCOC(=O)COc1cc(N2C(=O)CSCC2=O)c(Cl)cc1Cl	none
CN(C)/C=C1\SC(=S)N(c2ccc(F)cc2)C1=O	G9a block 63.1µM (no result: L3MBTL1 block)
COc1ccc(-n2c(Cc3cccn3C)nnc2SCC(=O)NC2CCCCC2)cc1	G9a block inconclusive
CSc1cccc(NC(=O)/C=C/c2ccco2)c1	G9a block 28µM, BAZ2B block inconclusive (no result: L3MBTL1 block)
CC(=O)c1cccc(NC(=S)NC(=O)c2ccccc2)c1	G9a block inconclusive
Cc1ccc(C2C(C(=O)c3ccco3)=C(O)C(=O)N2c2ncccn2)cc1 (stereo not given)	none
O=C(O)/C=C/C(=O)Nc1ccc(OCc2ccccc2)cc1	G9a block 56.2µM (no result: L3MBTL1 block)
O=C(Cn1ncc2c3ccccc3n(Cc3cccc(Cl)c3)c2c1=O)N1CCCCCC1	none (no result: L3MBTL1 block)
Oc1c(Cl)cc(CN2CCCCC2)c2cccnc12	BAZ2B block 3.5µM (no result: L3MBTL1 block, HP1b chromo inh, JMJD2A Tudor inh)
COC(=O)c1cccc(N2CCCC2=O)c1	none (no result: L3MBTL1 block)
CC(C)(C)NCc1cc(Br)ccc1OCc1cccs1	G9a block 18µM
O=S(=O)(NNc1ncc(C(F)(F)F)cc1Cl)c1ccccc1	HP1b chromo inh inconclusive, G9a block inconclusive, JMJD2A Tudor inh 0.71µM
Cc1nc(COC(=O)c2ccc(CO)cc2)cs1	none
CCN1CCN(CCNC(=O)c2ccc3c(c2)N(Cc2ccc(F)cc2)C(=O)/C(=C/c2ccccc2)S3)CC1	HP1b chromo inh inconclusive, G9a block inconclusive, BAZ2B block 40µM, JMJD2A Tudor inh inconclusive (no result: L3MBTL1 block)
CCN(CC)S(=O)(=O)c1cccc(NC(=O)CNC2CCCCCC2)c1	G9a block 35.5µM, BAZ2B block 79.4µM, JMJD2A Tudor inh 50.1µM
COc1cccc(Cn2c(=O)cnc3cnc(Nc4ccccc4)nc32)c1	none (no result: L3MBTL1 block, HP1b chromo inh, BAZ2B block, JMJD2A Tudor inh)
COC(=O)c1cc(CC(=O)c2ccc(O)cc2O)c(C)o1	BAZ2B block inconclusive
CCN1CCc2nc(N)oc2CC1	G9a block 24µM
COc1ccc(C2NC(=O)N(C)C3=C2C(=O)N(c2cccc(C(=O)O)c2)C3)cc1 (stereo not given)	JMJD2A Tudor inh inconclusive (no result: L3MBTL1 block)
CC(=O)c1cccc(NC(=O)c2sc(-n3nc(C)c(Cc4ccc5c(c4)OCO5)c3C)nc2C)c1	none (no result: L3MBTL1 block)
COc1ccc(CN2CCN(c3ccc(F)cc3)CC2)c(OC)c1OC	none
CCCOc1ccc(N2C(=O)CC(SCCc3nc4ccccc4[nH]3)C2=O)cc1 (stereo not given)	none
COc1ccccc1CNCC(=O)N1CC(=O)Nc2ccccc21	G9a block 10µM, BAZ2B block 50µM, JMJD2A Tudor inh 20µM
c1coc(-c2nc3n(n2)C2(CCCCC2)[C@@H]2CCCC[C@@H]2N3)c1	BAZ2B block inconclusive (no result: L3MBTL1 block)
Cc1ccccc1Nc1c(-c2ccco2)nc2c(C)cccn12	HP1b chromo inh inconclusive, G9a block 14µM, BAZ2B block 25µM, JMJD2A Tudor inh inconclusive (no result: L3MBTL1 block)
CC(C)(C)c1cc[n+](/C(C(=S)NC2CC2)=C(/[O-])c2ccc(Cl)s2)cc1	G9a block 10µM (no result: L3MBTL1 block)
CCOc1ccc(-c2cc3c(=O)n(CC(=O)Nc4c(C)cccc4C)ccn3n2)cc1	none (no result: L3MBTL1 block)
Cc1cc(/C=C2/SC(=S)N(c3ccc([N+](=O)[O-])cc3)C2=O)c(C)n1-c1cccnc1	G9a block 10µM, BAZ2B block inconclusive, JMJD2A Tudor inh inconclusive
CC1(c2ccc(Cl)cc2)NC(=O)N(CC(=O)NCCC2=CCCCC2)C1=O (stereo not given)	G9a block 0.891µM
CC(Sc1nnc(COc2ccc(Cl)cc2)o1)C(=O)Nc1ccc(N2CCOCC2)cc1 (stereo not given)	G9a block 35µM
Cc1nn(CC(=O)N2CCN(c3ccccc3)CC2)c(=O)c2cc3sccc3n12	none (no result: L3MBTL1 block)
CC(C)Oc1ccc(C(=O)N/N=C/c2ccc(-c3ccc(S(=O)(=O)Nc4ncccn4)cc3)o2)cc1	G9a block 50µM, BAZ2B block inconclusive, JMJD2A Tudor inh inconclusive (no result: L3MBTL1 block)
CN(C)CC(C)(C)CNC(=S)Nc1ccc(S(=O)(=O)N2CCOCC2)cc1	none
COc1ccc(-n2c(O)c(/C=N/Nc3nc(C)cc(C)n3)c3ccccc3c2=O)cc1OC	none
COC(=O)c1nn(-c2cccc(C)c2)c2nnc(Cc3ccc(C)cc3)c(=O)n12	none
O=C(NCCc1ccc(Cl)cc1)c1cnc2sc(N3CCOCC3)nn2c1=O	none (no result: L3MBTL1 block)
O=C(O)c1ncc(Cl)c(Cl)c1Cl	G9a block 50µM, JMJD2A Tudor inh 50µM!
CSCC(=O)N1CCC(n2nccc2NC(=O)c2ccc3c(c2)OCO3)CC1	G9a block 44.7µM, JMJD2A Tudor inh inconclusive (no result: L3MBTL1 block)
Cc1cc(O)ccc1NS(=O)(=O)c1ccc2c3c(cccc13)C(=O)N2	none (no result: L3MBTL1 block)
CNC(=S)/N=C(/Nc1ccccc1)c1ccccc1	G9a block 7.9µM, BAZ2B block inconclusive
O=C(C1=C(O)C(=O)N(Cc2ccco2)C1c1cccc(O)c1)c1ccco1 (stereo not given)	G9a block 50µM (no result: L3MBTL1 block)
Cc1ccc(Cl)cc1NC(=O)Cn1c(=O)c(CNc2ccccc2)cc2cc3c(cc21)OCCO3	G9a block 7.9µM (no result: L3MBTL1 block)
COc1ccc(NC(=O)c2[nH]nc3c2CSc2ccccc2-3)c(OC)c1	none (no result: L3MBTL1 block)
Cc1cc(C)nc(NNS(=O)(=O)c2ccc(F)c(Cl)c2)n1	G9a block inconclusive, BAZ2B block 79µM
CCOc1ccc(C(=O)CN2CCN(S(=O)(=O)c3ccc(Br)cc3)CC2)cc1	G9a block 31.6µM
COc1ccc(S(=O)(=O)c2c(SC)nn(Cc3ccccc3C)c2NC(C)=O)cc1	none (no result: L3MBTL1 block)
COc1ccc(OC)c(NC2c3ncccc3C(=O)N2Cc2ccco2)c1 (stereo not given)	G9a block 50µM, BAZ2B block inconclusive
C#CCOCCOCCOCCNc1nc(N2CCOCC2)nc(N2CCN(C(=O)[C@H]([C@@H](C)CC)n3cc(CCCCN)nn3)CC2)n1	G9a block 50µM, BAZ2B block inconclusive, JMJD2A Tudor inh inconclusive
O=C(NCCc1ccccc1)C1CCC(=O)N(Cc2ccc(Cl)cc2)C1 (stereo not given)	none (no result: L3MBTL1 block)
COc1ccc(CCNC(=O)CN(C2CCCCC2)S(C)(=O)=O)cc1OC	G9a block 32µM
Cc1ccsc1/C=N/n1c(-c2ccncc2)n[nH]c1=S	G9a block 1.12µM, JMJD2A Tudor inh 3.16µM
O=C(NNC(=O)C1CCC1)c1ccccc1F	none

Bioassay records: PubChem BioAssay, National Center for Advancing Translational Sciences (NCATS)
